In the library only some 2.2% were active in any assay of this set; here they are far more common.
HEK293 tox = qHTS of GLP-1 Receptor Inverse Agonists: Cytotox Screen. HEK293 cAMP-luciferase reporter cells, luminescence, 24 h. 0.13% of 410,000 active. Potency, µM (top dose mostly 38.3 µM), for inactives: at the highest dose activity change, negative = inhibition, most hits filed as inhibitors;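 further: loss of luciferase light is scored as toxicity; potency means the concentration at half of the fitted maximal effect; on the % scale 0 is the no-effect control and ±100 the full control effect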
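Luminescence readout: signal drop marks cytotoxicity. Plated cells grew 12 h at 37 °C, 5% CO2, received 23 nL compound for 24 h, then got luciferase reagent, read after 12 min at RT.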
GLP-1R agonist = qHTS of GLP-1 Receptor Agonists; 0.007% of 380,000 active; Potency, µM (series often up to 45.6 µM), for the others: top-dose activation, usual class: activators; HEK293 GLP-1R CRE-luciferase, luminescence, 4-6 h; cells express a hypersensitive GLP-1R form; further: potency means the concentration at half of the fitted maximal effect; % of control where 0% means no effect
Target sequence (P43220 whole entry, looked up): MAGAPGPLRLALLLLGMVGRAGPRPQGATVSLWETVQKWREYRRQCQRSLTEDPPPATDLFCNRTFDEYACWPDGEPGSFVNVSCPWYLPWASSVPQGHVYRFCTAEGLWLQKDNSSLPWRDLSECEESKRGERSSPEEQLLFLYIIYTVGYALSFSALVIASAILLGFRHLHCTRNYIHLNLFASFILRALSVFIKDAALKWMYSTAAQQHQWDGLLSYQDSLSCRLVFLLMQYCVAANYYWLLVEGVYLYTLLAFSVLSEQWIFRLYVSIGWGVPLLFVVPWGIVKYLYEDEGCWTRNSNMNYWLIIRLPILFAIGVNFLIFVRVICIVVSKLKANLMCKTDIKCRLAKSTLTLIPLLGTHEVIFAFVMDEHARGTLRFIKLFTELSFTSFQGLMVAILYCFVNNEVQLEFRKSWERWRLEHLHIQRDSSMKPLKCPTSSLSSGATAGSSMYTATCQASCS
CCT chaperon mod = High-Throughput Screening for Modulators of Cytosolic Chaperonin Activity; purified chaperonin ATPase assay, HTRF ADP detection, 30 min; 0.3% of 360,000 active; activity change, % (no concentration beside the values), hits read low; in the data active means activity change below about -30%; further: on the % scale 0 is the no-effect control and ±100 the full control effect
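TRiC at 40 or 20 nM final (batch-dependent) in 30 mM Tris pH 7.4, 100 mM KCl, 5 mM MgCl2, 1 mM DTT, with compound at single 76 uM and 10 uM ATP, 30 min at 37 deg C. ADP detected by HTRF Transcreener, 665/615 ratio.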
GLP1R inv ag = qHTS of GLP-1 Receptor Inverse Agonists (Inhibition Mode); Glucagon-like peptide 1 receptor (Homo sapiens), P43220; HEK293 GLP-1R CRE-luciferase, luminescence, 24 h; GLP-1R form is constitutively active; Potency, µM (titrated, usually from 38.3 µM), for inactives: at the highest dose activity change, negative = inhibition, most hits filed as inhibitors; 1.6% of 410,000 active; AID 624417, 2012; further: potency means the concentration at half of the fitted maximal effect; on the % scale 0 is the no-effect control and ±100 the full control effect; nearly all actives have a fitted effect of over 55% in size
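Stable HEK293 clone (constitutively active GLP-1R + cAMP-response luciferase); 200 cells/uL plated, 12 h pre-culture, compound 24 hr, 37 deg C/5% CO2; detection reagent 12 min RT; luminescence.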
Mm-Cpn inhibitor = Inhibitors of TCP-1 ring complex (TRiC) of Methanococcus maripaludis (MmCpn): qHTS | AID 504842, 2011 | 0.031% of 330,000 active | purified Mm-Cpn ATPase, ADP Transcreener TR-FRET | Chaperonin Mm-Cpn (Methanococcus maripaludis) | Potency, µM (doses to about 76.9 µM), without a hit: at the top dose activity, negative = inhibition, most hits filed as inhibitors; further: potency means the concentration at half of the fitted maximal effect; on the % scale 0 is the no-effect control and ±100 the full control effect; nearly all actives have a fitted effect of over 80% in size
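Compound-treated chaperonin, 25 nM final, turns over 10 uM ATP at 37°C for 30 min following a 10 min preincubation; ADP generated competes with ADP-d2 for Eu-cryptate antibody, lowering FRET.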
uPA generation = qHTS for Inhibitors of Cell Surface uPA Generation | cell surface uPA generation assay, qHTS | 0.31% of 330,000 active | Potency, µM (titrated, usually from 38.3 µM), for inactives: at the highest dose activity change, negative = inhibition, usual class: inhibitors | AID 540303, 2011; active means well fitted inhibition curve with a large enough effect; inconclusive means small, poorly fitted or top-dose-only effect; inactive means no such curve, though single readings can be large or run the other way; tested in mouse RAW 264.7 cells; further: potency means the concentration at half of the fitted maximal effect; on the % scale 0 is the no-effect control and ±100 the full control effect; nearly all actives have a fitted effect of over 55% in size
* hit, by the source's call; ? = inconclusive; . = no result shown; [ ] = remark or other dose. Unless noted, the call rests on the fitted dose curve; in most records, active means well fitted curve in the direction sought with a large enough effect; inconclusive means small, poorly fitted or top-dose-only effect, or another doubt; inactive means no such curve, though single readings can be large; an effect the other way counts as inactive or inconclusive.

SMILES	HEK293 tox	GLP-1R agonist	CCT chaperon mod	GLP1R inv ag	Mm-Cpn inhibitor	uPA generation
C=CC[C@@H](CC(=O)N(CCO)Cc1ccccc1)C(=O)N[C@@H](COC(=O)[C@@H](CC=C)CC(=O)OC(C)(C)C)Cc1c[nH]c2ccccc12	?	-3%	-2	10µM*	1%	5%
CCOC(=O)C1CCCN(S(=O)(=O)c2ccc3[nH]c(=O)ccc3c2)C1 (stereo not drawn)	-2%	-6%	.	7%	.	.
CN(C)c1cccc(C(=O)Nc2nc3ccccc3[nH]2)c1	2%	-5%	-2	3.5µM*	-5%	-7%
Cc1ccc(CN(C)C(=O)CN2C(=O)NC3(CCCc4ccccc43)C2=O)c(C)c1 (stereo not drawn)	1%	3%	0	3.2µM*	-5%	-5%
O=C(NCc1cccnc1)c1nn(-c2ccccc2F)nc1CO	2%	.	.	7%	.	.
O=C(C1=C[C@@H](c2ccc(Br)cc2)C[C@@H](OCc2ccc(CO)cc2)O1)N1CCN(Cc2ccc3c(c2)OCO3)CC1	0%	4%	-5	1%	.	?
COc1ccccc1CNCc1cc(Br)ccc1OC	-20%	2%	2	6.3µM*	-6%	-5%
C/C(=N\NC(=O)CSCc1ccccc1Cl)c1cc(O)ccc1O	?	17%	2	?	1%	2.5µM*
O=C(Nc1ccc2c(c1)OCCO2)c1cccc(Br)c1	-3%	7%	0	?	1%	-6%
Cc1ccc(S(=O)(=O)N(C)c2ccc(OCC(=O)NCC3(N(C)C)CCCCC3)cc2)cc1	0%	0%	0	11µM*	1%	-2%
COC(=O)C1CCN(C(=O)COc2ccc(N(C)S(=O)(=O)c3ccc(C)cc3)cc2)CC1	0%	-8%	-3	12%	-7%	11%
CC1=C(C(=O)NC(C)c2ccccc2)C2(CCC(C)CC2)OC1=O (stereo not drawn)	-18%	9%	-4	-17%	-2%	-9%
O=C1C(Cl)=C(NCCN2CCCCC2)C(=O)c2ccccc21	?	-7%	0	11µM*	-2%	?
Cc1cc2ccccc2n1CCNC(=O)c1ccccc1	-3%	-26%	-1	-28%	40µM*	8%
Cc1ccc(S(=O)(=O)N(CC(=O)Nc2ccccc2C(=O)O)c2ccccc2C)cc1	12%	0%	2	?	-5%	1%
CCc1nnc(NC(=O)CSc2nccn2-c2ccccc2)s1	9%[1.53 µM]	-5%	-38*	3%	4%	2%
CN(C)C(=O)c1ccc(NC(=O)Cn2nnnc2-c2ccccc2F)cc1	-9%	.	.	9%	.	.
COc1ccc2sc(N(CCCN(C)C)C(=O)c3nc4ccccc4s3)nc2c1	13%	4%	-2	-12%	-1%	-1%
COc1ccc2c(c1)c(=O)c(S(=O)(=O)c1ccc(F)cc1)cn2Cc1ccccc1Cl	0%	.	.	1%	.	.
CCCOc1cccc(NC(=O)c2c(-c3ccccc3)noc2C)c1	-5%	-4%	2	?	0%	-2%
O=C(CSc1c2c(nc3ccc(Cl)cc13)CCCC2)NCCCN1CCOCC1	-28%	-1%	-3	8%	-10%	8.9µM*
COc1ccc(/C=C\c2onc(C)c2S(=O)(=O)N2CCC(C(=O)Nc3cccc(OC)c3)CC2)cc1	9%	.	.	?	.	.
O=C(c1ccc(Cl)c(Cl)c1)N(Cc1ccco1)c1ccc(O)cc1	-3%	2%	2	11µM*	0%	0%
CCCCCn1c(=O)[nH]c2cc(C(=O)N3CCN(c4cc(Cl)ccc4C)CC3)ccc2c1=O	-4%	-1%	.	-5%	.	.
O=C1C=CC[C@H](/C=C/C[C@@H](O)C[C@H](O)CCc2ccccc2)O1	-13%	6%	0	-12%	.	10µM*
SMILES	HEK293 tox	GLP-1R agonist	CCT chaperon mod	GLP1R inv ag	Mm-Cpn inhibitor	uPA generation
Cc1ccccc1Nc1scc(-c2ccc(Cl)cc2)[n+]1-c1ccccc1C	-19%	-1%	-1	10µM*	-3%	-2%
O=Cc1cc2ccccc2nc1SCc1ccc(Cl)cc1	?	4%	-4	0%	0%	-2%
COc1ccccc1NC(=S)NCC1CCCCC1	?	5%	1	10µM*	1%	10%
Cc1cc(C)c(C)c(S(=O)(=O)N2CCC(C(=O)N3CCN(c4ccc(F)cc4)CC3)CC2)c1C	0%	9%	1	5µM*	.	-1%
CC(C)Cn1c(CNC(=O)c2ccccc2)nc2ccccc21	-11%	3%	1	14µM*	-1%	-3%
COc1cccc(Nc2ccc3cc(S(=O)(=O)N4CCC(C)CC4)ccc3n2)c1	1%	.	.	?	.	.
O=C(CN1C(=O)COc2ccccc21)NCCc1ccc(Cl)cc1	-2%	.	.	-22%	.	.
O=C(N[C@@H]1CCC(=O)N(CC[C@H](Sc2ccc(Br)cc2)c2ccccc2)CC1)OCc1ccccc1	-22%	8%	-1	?	-6%	8%
COc1cc(COC(=O)c2cnc(C)cn2)c(OC)cc1Br	-1%	14%	-52*	8%	-1%	0%
C=CC[C@H](CC(=O)N(CCO)Cc1ccccc1)C(=O)N[C@H](COC(=O)[C@@H](CC=C)Cc1ccc(F)cc1)C(C)(C)C	-25%	0%	-1	10µM*	-4%	-12%
Cc1cccc(C)c1OCC(=O)Nc1ccccc1C(F)(F)F	1%	14%	-38*	?	1%	-6%
COc1ccccc1OCC(=O)N/N=C1\CCc2ccccc21	-21%	8%	-34*	-27%	2%	6%
CC(C)NC(=S)N1CCC(Cc2ccccc2)CC1	-8%	-2%	1	?	0%	1%
CN(Cc1ccccc1)C(=O)C1CCN(Cc2cc3ccccc3n2Cc2ccccc2)CC1	0%	.	.	10µM*	.	.
CN(C)CCCN(C(=O)c1ccc2c(c1)CCCC2)c1nc2ccc(Cl)cc2s1	-25%	-47%	-3	5µM*	-6%	8%
COc1ccc(C2C(C(=O)Nc3cccnc3)=C(C)Nc3nc(SCc4ccccc4)nn32)cc1 (stereo not drawn)	-1%	-1%	.	12%	.	.
O=C(O)C1=C[C@H](c2csc3ccccc23)C[C@H](OCc2ccc(CO)cc2)O1	14%	-2%	-1	9%	.	5%
CSc1nnc(NC(=O)c2cc(=O)c3cc(C)c(C)cc3o2)s1	0%	.	.	12%	.	.

Screens from PubChem.
